In the library only some 0.2% were active in any assay of this set; here they are far more common.
Bim-Bcl-XL: inhibitors of Bim-Bcl-XL binding, primary screen, biochemical, multiplexed, bead flow cytometry, human Bcl-XL | Bcl-2-like protein 1 (Homo sapiens), Q07817 | Bim peptide-Bcl-XL binding, fluorescence | inhibition, % at 10 µM | 0.04% of 190,000 active
Target sequence (Q07817 whole entry, looked up): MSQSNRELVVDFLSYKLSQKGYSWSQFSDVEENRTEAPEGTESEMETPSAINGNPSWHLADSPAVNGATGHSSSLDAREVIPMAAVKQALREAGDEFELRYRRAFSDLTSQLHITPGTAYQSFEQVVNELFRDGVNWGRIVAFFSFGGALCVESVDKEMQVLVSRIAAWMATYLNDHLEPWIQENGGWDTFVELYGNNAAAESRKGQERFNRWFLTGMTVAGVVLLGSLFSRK
Bcl-2 Bim block: inhibitors of Bim-Bcl-2 binding, primary screen, biochemical, multiplexed, human Bcl-2 family | Apoptosis regulator Bcl-2 (Homo sapiens), P10415 | Bead-based flow cytometry, Bim peptide-Bcl-2 binding | inhibition, % at 10 µM | 0.06% of 190,000 active | AID 950, 2007; in the data active means inhibition above about 40%;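 further: 0% = no compound wells with probe peptide and 100% = reference peptide inhibitor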
Bcl-W Bim block: inhibitors of Bim binding to Bcl-W, primary screen, biochemical, multiplexed, bead-based flow cytometry; inhibition, % at 10 µM; Bcl-2-like protein 2 (Homo sapiens), Q92843; Bim peptide-Bcl-W binding; 0.02% of 190,000 active;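 further: 0% = bound tracer without compound and 100% = peptide blocker; higher means less fluorescent Bim peptide bound to Bcl-W beads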
Bim-Bfl-1: inhibitors of Bim binding to Bfl-1, primary screen, biochemical, multiplexed, bead-based flow cytometry | inhibition, % at 10 µM | 0.12% of 190,000 active | Bim-Bfl-1 binding inhibition;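 further: 0% = wells without compound plus tracer and 100% = blocker peptide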
Target sequence (Q16548 whole entry, looked up): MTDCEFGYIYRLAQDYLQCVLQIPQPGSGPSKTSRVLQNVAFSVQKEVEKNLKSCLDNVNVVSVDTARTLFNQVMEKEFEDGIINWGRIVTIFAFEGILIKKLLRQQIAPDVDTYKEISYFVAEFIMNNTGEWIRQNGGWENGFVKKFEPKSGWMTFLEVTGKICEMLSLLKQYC
Bcl-B Bim block: inhibitors of Bim-Bcl-B binding, primary screen, biochemical, multiplexed, human Bcl-2 family; AID 951, 2007; Bcl-2-like protein 10 (Homo sapiens), Q9HD36; 0.073% of 190,000 active; inhibition, % at 10 µM; bead-based flow cytometry, Bim peptide-Bcl-B binding;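 further: 0% = tracer peptide without compound and 100% = reference inhibitor peptide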
Target sequence (Q9HD36 whole entry, looked up): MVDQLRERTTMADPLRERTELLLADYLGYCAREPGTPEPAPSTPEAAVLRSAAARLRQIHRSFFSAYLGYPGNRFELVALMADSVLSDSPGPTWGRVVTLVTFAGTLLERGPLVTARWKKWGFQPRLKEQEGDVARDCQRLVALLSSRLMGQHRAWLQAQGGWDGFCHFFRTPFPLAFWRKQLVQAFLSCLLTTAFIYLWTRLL
Pf gamet viab: late stage P. falciparum gametocyte viability inhibitors, primary screen, ATP luminescence, HTS | AID 743093, 2013 | inhibition, % at 10.9 µM | 0.065% of 150,000 active | P. falciparum stage V gametocytes, 24 h;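 active means inhibition above the mean plus 3 SD of compounds within the control limits, set per campaign, cut at about 38% in these data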;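 further: 0% = DMSO wells and 100% = medium only without gametocytes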
Starred values were filed as active, the others as inactive. Unless noted, no stated cut-off is given here; in the data, active means inhibition above about 40%.

CC(C)(C)c1ccccc1OCCCCCn1ccnc1 was read as Bim-Bcl-XL 0, Bcl-2 Bim block -2, Bcl-W Bim block 0, Bim-Bfl-1 2, Bcl-B Bim block 1 and Pf gamet viab -7.
For COc1ccc(C(=S)N2CCCCCC2)cc1 the results were Bim-Bcl-XL 53*, Bcl-2 Bim block 37, Bcl-W Bim block 46*, Bim-Bfl-1 52* and Bcl-B Bim block 38.
Screening O=C1Nc2ccc([N+](=O)[O-])cc2OC1CCN1CCN(Cc2ccccc2)CC1 (stereo not given) returned Bim-Bcl-XL -1, Bcl-2 Bim block 0, Bcl-W Bim block 0, Bim-Bfl-1 -6, Bcl-B Bim block -3 and Pf gamet viab 3.
COc1cc(NCCCCCCCN)c2ncccc2c1 was read as Bim-Bcl-XL 49*, Bcl-2 Bim block 51*, Bcl-W Bim block 48*, Bim-Bfl-1 36 and Bcl-B Bim block 71*.
For O=C(c1ccccc1NS(=O)(=O)c1ccc(Br)s1)N1CCCC1 the results were Bim-Bcl-XL 38, Bcl-2 Bim block 27, Bcl-W Bim block 31, Bim-Bfl-1 49*, Bcl-B Bim block -3 and Pf gamet viab -11.
COc1ccc2nc3n(c(=O)c2c1)-c1cc(Cl)ccc1C(=O)NC3Cc1ccccc1 (stereo not given) was read as Pf gamet viab 21.
`O=C(c1ccccc1NS(=O)(=O)c1ccc(F)cc1)N1CCCC1` gave Bim-Bcl-XL -13, Bcl-2 Bim block -14, Bcl-W Bim block -1, Bim-Bfl-1 -16, Bcl-B Bim block -9 and Pf gamet viab 24.
O=C(Cc1ccc(Cl)cc1)Nc1ccc(N2CCCC2)cc1 was read as Bim-Bcl-XL 0, Bcl-2 Bim block -2, Bcl-W Bim block 0, Bim-Bfl-1 -11, Bcl-B Bim block -5 and Pf gamet viab -112.
`COc1ccccc1N=c1oc2cc(O)ccc2cc1C(N)=O` gave Bim-Bcl-XL -2, Bcl-2 Bim block 2, Bcl-W Bim block 0, Bim-Bfl-1 0, Bcl-B Bim block 0 and Pf gamet viab 56*.
`CCOc1ccsc1C(=O)O` gave Pf gamet viab -10.
For CCOc1ccccc1N1CCN(C(=O)c2ccc3[nH]c4c(c3c2)CCCC4)CC1 the results were Bim-Bcl-XL -2, Bcl-2 Bim block 1, Bcl-W Bim block -2, Bim-Bfl-1 -1, Bcl-B Bim block -7 and Pf gamet viab 44*.
O=C(O)c1cccc(NC2=C(Cl)C(=O)c3ccccc3C2=O)c1 was read as Bim-Bcl-XL -5, Bcl-2 Bim block 11, Bcl-W Bim block 18, Bim-Bfl-1 60*, Bcl-B Bim block -48 and Pf gamet viab -1.
For CC(=O)Nc1ccc(S(=O)(=O)Nc2cccc(NC(=O)c3ccco3)c2)cc1 the results were Bim-Bcl-XL 1, Bcl-2 Bim block 0, Bcl-W Bim block 4, Bim-Bfl-1 0, Bcl-B Bim block 1 and Pf gamet viab 12.
Screening O=C(COC(=O)Cc1ccc(Br)cc1)NC1CCCCCC1 returned Bim-Bcl-XL 0, Bcl-2 Bim block -1, Bcl-W Bim block 3, Bim-Bfl-1 -3, Bcl-B Bim block 0 and Pf gamet viab -3.
`CCN1/C(=C/c2ccc3cc(C)ccc3[n+]2CC)Sc2cc(C)c(C)cc21` gave Bim-Bcl-XL 19, Bcl-2 Bim block 40*, Bcl-W Bim block 14, Bim-Bfl-1 39, Bcl-B Bim block -26 and Pf gamet viab 1.
For C(=N\Nc1nc2ccccc2[nH]1)/c1ccncc1 the results were Bim-Bcl-XL 0, Bcl-2 Bim block 1, Bcl-W Bim block 0, Bim-Bfl-1 -2, Bcl-B Bim block 4 and Pf gamet viab -18.
CSc1nnc2c3cc(C)ccc3n(Cc3ccccc3)c2n1 was read as Bim-Bcl-XL 14, Bcl-2 Bim block 48*, Bcl-W Bim block 18, Bim-Bfl-1 20, Bcl-B Bim block 39 and Pf gamet viab -10.
For COC(=O)c1ccc(COC(=O)CNC(=O)CNC(=O)c2ccc(OC)cc2)cc1 the results were Pf gamet viab 6.
CC1CCCN(CC(O)CN)C1 (stereo not given) was read as Bim-Bcl-XL -5, Bcl-2 Bim block -2, Bcl-W Bim block -3, Bim-Bfl-1 -1, Bcl-B Bim block -7 and Pf gamet viab 47*.
CCOC(=O)c1cc2c(ccc3ccccc32)oc1=O was read as Bim-Bcl-XL 4, Bcl-2 Bim block 0, Bcl-W Bim block 3, Bim-Bfl-1 2, Bcl-B Bim block 6 and Pf gamet viab 48*.
COc1cccc(CC(=O)NNC(=O)c2c(-c3ccccc3)noc2C)c1 was read as Pf gamet viab 5.
`NNS(=O)(=O)c1ccc(N2CCCC2=O)c([N+](=O)[O-])c1` gave Bim-Bcl-XL 0, Bcl-2 Bim block 2, Bcl-W Bim block 5, Bim-Bfl-1 4, Bcl-B Bim block 0 and Pf gamet viab 28.
Screening O=[N+]([O-])c1ccc(-c2cnc(SC(c3ccccc3)c3ccccc3)[nH]2)cc1 returned Bim-Bcl-XL -5, Bcl-2 Bim block -8, Bcl-W Bim block -5, Bim-Bfl-1 -10, Bcl-B Bim block -12 and Pf gamet viab -22.
O=C(Nc1cccc(Cl)c1Cl)C1CCCO1 (stereo not given) was read as Pf gamet viab 14.
`O=C1CCCC(=O)C1CS(=O)(=O)c1ccccc1` gave Bim-Bcl-XL 0, Bcl-2 Bim block 1, Bcl-W Bim block -1, Bim-Bfl-1 -2, Bcl-B Bim block 2 and Pf gamet viab 39*.
Screening COc1ccccc1N=c1oc2cc(O)ccc2cc1C(=O)NCC1CCCO1 (stereo not given) returned Bim-Bcl-XL -1, Bcl-2 Bim block -3, Bcl-W Bim block 0, Bim-Bfl-1 0, Bcl-B Bim block -1 and Pf gamet viab 24.
`Cc1cccc2c(N)c3c(nc12)CCCC3` (tested in a mixture with another compound) gave Bim-Bcl-XL 1, Bcl-2 Bim block 2, Bcl-W Bim block -1, Bim-Bfl-1 -2, Bcl-B Bim block -1 and Pf gamet viab 43*.
For CCOC(=O)CSC1=NC(=O)/C(=C/c2ccc(Br)cc2)S1 the results were Bim-Bcl-XL -2, Bcl-2 Bim block -1, Bcl-W Bim block 1, Bim-Bfl-1 33, Bcl-B Bim block -5 and Pf gamet viab 6.
For C/C(=N/NC(=O)Cc1cccn1C)c1ccccc1 the results were Bim-Bcl-XL 4, Bcl-2 Bim block 4, Bcl-W Bim block 7, Bim-Bfl-1 9 and Bcl-B Bim block 0.
For CCOC(=O)c1c2c3c(c(Cl)ccc3[nH]c1=O)C(=O)c1ccccc1-2 the results were Bim-Bcl-XL 51*, Bcl-2 Bim block 21, Bcl-W Bim block 33, Bim-Bfl-1 10, Bcl-B Bim block 20 and Pf gamet viab 8.
`COC(=O)C(C(C)=O)C1=C/C(=N\S(=O)(=O)c2ccc(C)cc2)c2ccccc2C1=O` (stereo not given) gave Bim-Bcl-XL -6, Bcl-2 Bim block -6, Bcl-W Bim block 1, Bim-Bfl-1 -9 and Bcl-B Bim block -6.

Assay outcomes (PubChem BioAssay)
